Reference: PubChem BioAssay (NCATS)
Values joined by “and” are separate entries in the source; they are usually repeats but may differ in a detail not shown here. Equal entries are not always repeated. Results filed as inconclusive are left out. Some structures have more than one record in an assay (separate samples or runs), and their calls can disagree. Active and inactive are the calls of the source. Unless noted, calls follow the shape of the full dose curve.

Key:
[1] = Primary qHTS for Huh7 cytotoxicity: counterscreen for inhibitors of MERS-S pseudotyped particle cell entry (AID 1479147); details: outcome: dose series up to 57.1 µM unless noted
[2] = Primary qHTS for Vero E6 cytotoxicity: counterscreen for inhibitors of SARS-S pseudo-typed particle cell entry (AID 1479150); details: outcome: dose series up to 57.1 µM unless noted; also: potency is read from the fitted curve at half-maximal effect
[3] = Confirmatory qHTS for VERO E6 Cytotoxicity Assay: Counterscreen for SARS-CoV-2 CPE Assay (AID 1508605); also: % is scaled to controls: 0 for no effect and ±100 for the full control effect; nearly all actives have a fitted effect of over 60% in size
[4] = Confirmatory qHTS for activators (rescue) of SARS-CoV-2 Cytopathic Effect (CPE) (AID 1508606); also: potency is read from the fitted curve at half-maximal effect; nearly all actives have a fitted effect of over 70% in size
[5] = Cytotoxicity counterscreen for inhibitors of SARS-CoV-2 cell entry (AID 1645845); details: outcome: dose series up to 57.1 µM unless noted; also: nearly all actives have a fitted effect of over 50% in size
Procedure, shortened: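 After a 15 min room-temperature ATPLite 1step step, luminescence reflected ATP remaining in HEK293-ACE2 cells exposed to compound for 1 h plus 48 h at 37 C, with percent activity set by cell and no-cell controls.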

[6] = Cell Viability - LYMP2-007 (AID 979; active = well fitted curve in the direction sought with a large enough effect; an effect the other way counts as inactive or inconclusive;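 also: potency is read from the fitted curve at half-maximal effect; cells exposed to compound for 24 h before reading; nearly all actives have a fitted effect of over 60% in size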)
Procedure, shortened: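 Measured via luciferase-based ATP quantitation: lymphoblastoid cells, 24 hr compound exposure at 37 C, AC50 from Hill fits.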

[7] = target: Estrogen receptor (Homo sapiens) (UniProt P03372); assay: qHTS assay for small molecule antagonists of estrogen receptor alpha signaling (AID 588513; active = well fitted curve in the direction sought with a large enough effect in the signal ratio, with a control signal flat, not every such curve was filed as active; the % refers to the signal ratio; also: % is scaled to controls: 0 for no effect and ±100 for the full control effect)
Procedure, shortened: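 Antagonist mode: inhibition of 0.5 nM 17-beta-estradiol-driven beta-lactamase reporter in HEK 293 ER-alpha-UAS-bla cells, 18 h at 37C, CCF4 readout after 2 h at RT. Normalised to estradiol and DMSO; titration fitted to Hill.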

[8] = target: Glucocorticoid receptor (Homo sapiens) (UniProt P04150); assay: qHTS assay for small molecule agonists of glucocorticoid receptor signaling (AID 588532; active = well fitted curve in the direction sought with a large enough effect in the signal ratio, with a control signal flat; the % refers to the signal ratio;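 also: 100% = dexamethasone at 0.1 µM and 0% = DMSO only wells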); details: HeLa MMTV-bla, beta-lactamase ratio, agonist, 18 h; stronger effect = higher value; percent of dexamethasone control, DMSO zero
Procedure, shortened: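 Stimulation of a glucocorticoid response element-driven beta-lactamase gene was measured in HeLa cells. Responses were scaled between DMSO basal and 0.1 uM dexamethasone, then fitted for half-maximal stimulation.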

[9] = target: Peroxisome proliferator-activated receptor delta (Homo sapiens) (UniProt Q03181); assay: qHTS assay for small molecule agonists of peroxisome proliferator-activated receptor delta signaling (AID 588534);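 also: 0% = DMSO basal wells and 100% = positive control agonist at 10 µM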
Procedure, shortened: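 EC50 and efficacy values derive from Hill fits of a concentration series in a beta-lactamase reporter cell assay. Exposure is 18 hrs at 37 C, with CCF4 fluorescence as the readout.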

[10] = target: Peroxisome proliferator-activated receptor gamma (Homo sapiens) (UniProt P37231); assay: qHTS assay for small molecule antagonists of peroxisome proliferator-activated receptor gamma signaling (AID 588537; active = well fitted inhibition curve with a large enough effect in the signal ratio, with a control signal flat, not every such curve was filed as active; the % refers to the signal ratio;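 also: reporter cells co-stimulated with 50 nM rosiglitazone agonist during compound treatment; % of control where 0% means no effect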)
Procedure, shortened: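 HEK293 cells, PPAR-gamma-UAS-bla, 3000/well. Pre-incubation 6-6.5 h, 37 C. Compound titration with rosiglitazone 50 nM final, 16 h. CCF4 dye, 2 h RT, dual-emission fluorescence.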

[11] = target: Thyroid hormone receptor beta (Homo sapiens) (UniProt P10828); assay: qHTS assay for small molecule antagonists of thyroid hormone receptor beta signaling (AID 588547; active = well fitted inhibition curve with a large enough effect in the signal ratio, with a control signal flat, not every such curve was filed as active; the % refers to the signal ratio;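 also: cells stimulated with 0.4 nM T3 agonist during compound exposure; % is scaled to controls: 0 for no effect and ±100 for the full control effect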); details: TR-UAS-bla HEK293, beta-lactamase ratio, antagonist mode, 18 h
Procedure, shortened: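 TR-UAS-bla GripTite HEK293 cells in 2% charcoal/dextran FBS medium were preincubated 4 h at 37 C, given compound (0.59 nM to 92 uM) plus 0.4 nM T3 (final) for 18 h, then CCF4 for 2 h at RT; Hill fit gave IC50.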

[12] = qHTS assay for small molecule agonists of the antioxidant response element (ARE) signaling pathway (AID 651741; active = well fitted activation curve with a large enough effect in the signal ratio; the % refers to the signal ratio; also: potency is read from the fitted curve at half-maximal effect; as to activation: % of control where 0% means no effect)
Procedure, shortened: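 Beta-lactamase reporter expression driven by the antioxidant response element in HepG2 cells was detected by fluorescence with LiveBLAzer B/G FRET substrate (2 h, room temperature) following 16 h compound treatment at 37 C.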

[13] = qHTS assay for small molecule agonists of the antioxidant response element (ARE) signaling pathway measured by Nrf2-dependant transcriptional activity (AID 720636; active = well fitted curve in the direction sought with a large enough effect in the repeat runs; an effect the other way counts as inactive or inconclusive; also: % of control where 0% means no effect)
Procedure, shortened: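 In HepG2 cells engineered with an Nrf2-responsive luciferase gene, ARE induction was quantified as luminescence after 16 hr compound treatment at 37 C.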

[14] = Primary qHTS for inhibitors of MERS-S pseudo-typed particle cell entry (AID 1479149); details: outcome: dose series up to 57.1 µM unless noted; also: nearly all actives have a fitted effect of over 60% in size; also: potency is read from the fitted curve at half-maximal effect; as to activity change, negative = inhibition: % is scaled to controls: 0 for no effect and ±100 for the full control effect
[15] = Primary qHTS to identify inhibitors of SARS-CoV-2 cell entry (AID 1645846); details: SARS-CoV-2 pseudovirus cell entry assay, luminescence; activity change, negative = inhibition: at 57.1 µM (top of the series) unless noted; also: nearly all actives have a fitted effect of over 45% in size; also: potency is read from the fitted curve at half-maximal effect
Procedure, shortened: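 Entry measured by luciferase signal 48 h after adding SARS-CoV-2-S pseudotyped MLV particles to HEK293-ACE2 cells preincubated 1 h with compounds. Normalisation: bald particles and spike particles.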

[16] = target: Alpha-galactosidase (Coffea arabica) (UniProt Q42656); assay: Counterscreen for Glucocerebrosidase Inhibitors: qHTS Assay for Coffee Bean alpha-Galactosidase at pH 4.5 (AID 957; active = well fitted curve in the direction sought with a large enough effect; an effect the other way counts as inactive or inconclusive;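 also: plate controls were enzyme alone for no effect and no enzyme for full effect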)
Procedure, shortened: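 Quantitative HTS of compounds (0.7 nM to 77 uM) against coffee bean alpha-galactosidase at pH 4.5, measuring 4-methylumbelliferone fluorescence released from 80 uM substrate.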

[17] = target: Alpha-galactosidase (Coffea arabica) (UniProt Q42656); assay: Counterscreen for Glucocerebrosidase Inhibitors: qHTS Assay for Coffee Bean alpha-Galactosidase at pH 5.9 (AID 998; active = well fitted curve in the direction sought with a large enough effect; an effect the other way counts as inactive or inconclusive;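 also: plate controls were uninhibited enzyme for no effect and no-enzyme basal signal for full effect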)
Procedure, shortened: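 In 50 mM citric acid pH 5.9 with 0.005% Tween-20, coffee bean enzyme hydrolyses 80 uM 4-MU alpha-D-galactopyranoside over 20 min at RT. Activity is normalized to controls; AC50 comes from Hill-modelled concentration-response data.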

[18] = Validation screen for inhibitors of Lassa infection (AID 463096); also: % is scaled to controls: 0 for no effect and ±100 for the full control effect
[19] = target: Glutathione peroxidase 1 (Homo sapiens) (UniProt P07203); assay: Primary qHTS Assay for Inhibitors of Recombinant Selenoprotein Glutathione Peroxidase 1 (GPX1) (AID 1845191; active = well fitted curve in the direction sought with a large enough effect; an effect the other way counts as inactive or inconclusive; also: % is scaled to controls: 0 for no effect and ±100 for the full control effect; nearly all actives have a fitted effect of over 65% in size)
Procedure, shortened: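 GPX1 10 nM, GR 100 nM, GSH 1 mM, NADPH 0.5 mM, CHP 0.5 mM (final). 30-min cpd preincubation, RT. Ex340/Em450 read t=0, t=15 min.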

[20] = target: Phospholipid hydroperoxide glutathione peroxidase GPX4 (Homo sapiens) (UniProt P36969); assay: Primary qHTS Assay for Inhibitors of Recombinant Selenoprotein Glutathione Peroxidase 4 (GPX4) (AID 1845192; active = well fitted curve in the direction sought with a large enough effect; an effect the other way counts as inactive or inconclusive; also: nearly all actives have a fitted effect of over 65% in size)
Procedure, shortened: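 qHTS, GR-coupled: GPX4 200 nM + cpd 30 min RT → GSH 1 mM, NADPH 0.5 mM, GR 100 nM → CHP 0.5 mM start; fluor 340/450 at t0 and t15 min; no-enzyme wells as control.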

[21] = S16 Schwann cell PMP22 intronic element firefly luciferase assay (AID 624032; active = well fitted curve in the direction sought with a large enough effect; an effect the other way counts as inactive or inconclusive; also: potency is read from the fitted curve at half-maximal effect; nearly all actives have a fitted effect of over 30% in size)
Procedure, shortened: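 Rat S16 Schwann cells stably carrying a PMP22 intronic element-driven Fluc reporter were seeded overnight, then exposed to compounds for 24 h at 37 °C. Luminescence was normalized to PTC124 (positive control) and DMSO (0% activity).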

[22] = S16 Schwann cell PMP22 intronic element beta-lactamase assay (AID 624044); details: S16 rat Schwann cells, PMP22 element beta-lactamase FRET, 24 h; ratio activity, negative = inhibition: at 38.3 µM (top of the series) unless noted; also: potency is read from the fitted curve at half-maximal effect; nearly all actives have a fitted effect of over 15% in size
Procedure, shortened: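 Beta-lactamase reporter under a PMP22 intronic regulatory element in stable S16 rat Schwann cells; 24 h compound exposure. 460 nm blue signal normalized between DMSO (0%) and potassium clavulanate, with 535 nm FRET tracking viability; curves classed by r2 and response.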

[23] = target: Cytochrome P450 2C9 (Homo sapiens) (UniProt P11712); assay: qHTS Assay for Inhibitors and Substrates of Cytochrome P450 2C9 (AID 883; active = well fitted curve in the direction sought with a large enough effect; an effect the other way counts as inactive or inconclusive; also: % is scaled to controls: 0 for no effect and ±100 for the full control effect; nearly all actives have a fitted effect of over 60% in size)
Procedure, shortened: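 CYP2C9 deoxyluciferin hydroxylation, 37C, 60 min with NADPH regeneration; 10nM enzyme, 100uM Luciferin-H (KM). Glo detection reagent stopped reaction; luminescence normalized to sulphaphenazole (57uM) full inhibition.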

[24] = VSVG counterscreen qHTS to identify inhibitors of SARS-CoV-2 cell entry (AID 1645847); also: potency is read from the fitted curve at half-maximal effect; nearly all actives have a fitted effect of over 65% in size
Procedure, shortened: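 Luminescence read after 48 h infection at 37 C with VSV-G-pseudotyped MLV particles, following 1 h compound exposure of Expi293F cells stably expressing human ACE2; scaled between bald particle and VSV-G particle wells.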

Phospholipid hydroperoxide glutathione peroxidase GPX4 (Homo sapiens), sequence (P36969 whole entry, looked up): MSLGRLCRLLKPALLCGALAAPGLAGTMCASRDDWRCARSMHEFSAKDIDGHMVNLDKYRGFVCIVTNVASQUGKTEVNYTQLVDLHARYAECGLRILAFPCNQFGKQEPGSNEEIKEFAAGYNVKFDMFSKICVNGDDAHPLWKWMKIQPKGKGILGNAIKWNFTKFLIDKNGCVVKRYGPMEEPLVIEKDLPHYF
Peroxisome proliferator-activated receptor delta (Homo sapiens), sequence (Q03181 whole entry, looked up): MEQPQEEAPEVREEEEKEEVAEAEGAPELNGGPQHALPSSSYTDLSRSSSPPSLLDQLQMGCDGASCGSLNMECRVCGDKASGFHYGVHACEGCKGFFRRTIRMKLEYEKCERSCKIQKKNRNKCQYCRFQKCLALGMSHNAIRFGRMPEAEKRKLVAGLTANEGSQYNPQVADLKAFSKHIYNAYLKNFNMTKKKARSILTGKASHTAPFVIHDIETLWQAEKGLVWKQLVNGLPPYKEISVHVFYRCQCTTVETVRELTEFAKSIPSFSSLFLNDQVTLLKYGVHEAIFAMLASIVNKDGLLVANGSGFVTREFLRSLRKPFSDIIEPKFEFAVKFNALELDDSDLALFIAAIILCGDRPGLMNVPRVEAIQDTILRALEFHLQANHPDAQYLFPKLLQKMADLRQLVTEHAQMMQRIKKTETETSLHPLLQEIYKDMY
Glutathione peroxidase 1 (Homo sapiens), sequence (P07203 whole entry, looked up): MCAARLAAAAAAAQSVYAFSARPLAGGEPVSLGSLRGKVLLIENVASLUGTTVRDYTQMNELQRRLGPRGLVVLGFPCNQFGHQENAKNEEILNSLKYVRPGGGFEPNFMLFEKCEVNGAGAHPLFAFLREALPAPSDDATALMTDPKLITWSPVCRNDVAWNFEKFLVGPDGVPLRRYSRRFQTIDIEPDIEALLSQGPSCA
Alpha-galactosidase (Coffea arabica), sequence (Q42656 whole entry, looked up): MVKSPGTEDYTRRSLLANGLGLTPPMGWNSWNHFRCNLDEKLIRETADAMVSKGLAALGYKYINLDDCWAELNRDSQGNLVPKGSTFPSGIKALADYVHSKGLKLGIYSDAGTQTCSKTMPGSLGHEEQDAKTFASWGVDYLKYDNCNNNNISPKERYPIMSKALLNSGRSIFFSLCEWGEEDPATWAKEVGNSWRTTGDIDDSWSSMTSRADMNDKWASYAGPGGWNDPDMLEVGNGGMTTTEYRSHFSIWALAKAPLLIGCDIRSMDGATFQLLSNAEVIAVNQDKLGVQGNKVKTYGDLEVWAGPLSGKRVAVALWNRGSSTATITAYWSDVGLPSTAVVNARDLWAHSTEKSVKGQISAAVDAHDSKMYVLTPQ
Estrogen receptor (Homo sapiens), sequence (P03372 whole entry, looked up): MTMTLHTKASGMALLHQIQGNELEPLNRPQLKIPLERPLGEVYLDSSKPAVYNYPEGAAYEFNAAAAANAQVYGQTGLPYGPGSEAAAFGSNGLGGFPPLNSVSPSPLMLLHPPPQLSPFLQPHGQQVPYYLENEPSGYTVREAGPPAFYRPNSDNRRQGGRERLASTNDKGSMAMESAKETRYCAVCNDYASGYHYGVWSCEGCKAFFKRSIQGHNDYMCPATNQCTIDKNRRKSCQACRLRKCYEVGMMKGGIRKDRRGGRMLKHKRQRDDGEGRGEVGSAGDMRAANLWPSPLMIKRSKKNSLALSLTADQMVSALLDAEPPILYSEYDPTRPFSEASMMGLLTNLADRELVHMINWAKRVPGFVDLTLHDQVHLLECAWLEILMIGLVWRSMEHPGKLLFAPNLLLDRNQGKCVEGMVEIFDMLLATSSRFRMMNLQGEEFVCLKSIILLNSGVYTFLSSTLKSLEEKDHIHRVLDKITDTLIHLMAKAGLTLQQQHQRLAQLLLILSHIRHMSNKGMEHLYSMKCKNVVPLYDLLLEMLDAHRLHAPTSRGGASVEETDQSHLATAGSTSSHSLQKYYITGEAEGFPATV
Thyroid hormone receptor beta (Homo sapiens), sequence (P10828 whole entry, looked up): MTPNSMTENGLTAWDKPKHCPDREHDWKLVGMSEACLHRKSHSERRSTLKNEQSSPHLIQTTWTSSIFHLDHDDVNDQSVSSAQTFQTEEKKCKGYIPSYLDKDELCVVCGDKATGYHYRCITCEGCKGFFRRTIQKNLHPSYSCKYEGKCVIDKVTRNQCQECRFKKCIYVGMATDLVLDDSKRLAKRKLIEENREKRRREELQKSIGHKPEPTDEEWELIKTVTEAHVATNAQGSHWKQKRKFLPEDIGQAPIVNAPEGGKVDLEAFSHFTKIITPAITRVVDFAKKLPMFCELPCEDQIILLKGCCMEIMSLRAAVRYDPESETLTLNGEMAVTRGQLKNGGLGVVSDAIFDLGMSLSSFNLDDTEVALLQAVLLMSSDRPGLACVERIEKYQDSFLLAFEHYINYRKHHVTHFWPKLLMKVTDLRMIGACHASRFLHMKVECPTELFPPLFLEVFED
Peroxisome proliferator-activated receptor gamma (Homo sapiens), sequence (P37231 whole entry, looked up): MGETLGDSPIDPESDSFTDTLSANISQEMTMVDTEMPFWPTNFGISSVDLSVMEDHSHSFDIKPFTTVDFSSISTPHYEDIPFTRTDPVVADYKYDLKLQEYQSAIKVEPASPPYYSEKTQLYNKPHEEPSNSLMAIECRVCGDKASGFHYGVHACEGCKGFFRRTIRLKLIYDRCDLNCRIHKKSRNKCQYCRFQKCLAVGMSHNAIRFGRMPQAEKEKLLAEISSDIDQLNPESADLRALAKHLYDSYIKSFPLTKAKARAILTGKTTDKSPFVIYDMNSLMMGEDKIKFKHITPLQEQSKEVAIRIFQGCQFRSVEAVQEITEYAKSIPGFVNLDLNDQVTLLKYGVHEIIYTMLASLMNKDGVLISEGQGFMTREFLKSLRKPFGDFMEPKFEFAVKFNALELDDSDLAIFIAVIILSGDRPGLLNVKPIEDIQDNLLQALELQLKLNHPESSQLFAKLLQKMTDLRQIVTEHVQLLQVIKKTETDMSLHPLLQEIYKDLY
Glucocorticoid receptor (Homo sapiens), sequence (P04150 whole entry, looked up): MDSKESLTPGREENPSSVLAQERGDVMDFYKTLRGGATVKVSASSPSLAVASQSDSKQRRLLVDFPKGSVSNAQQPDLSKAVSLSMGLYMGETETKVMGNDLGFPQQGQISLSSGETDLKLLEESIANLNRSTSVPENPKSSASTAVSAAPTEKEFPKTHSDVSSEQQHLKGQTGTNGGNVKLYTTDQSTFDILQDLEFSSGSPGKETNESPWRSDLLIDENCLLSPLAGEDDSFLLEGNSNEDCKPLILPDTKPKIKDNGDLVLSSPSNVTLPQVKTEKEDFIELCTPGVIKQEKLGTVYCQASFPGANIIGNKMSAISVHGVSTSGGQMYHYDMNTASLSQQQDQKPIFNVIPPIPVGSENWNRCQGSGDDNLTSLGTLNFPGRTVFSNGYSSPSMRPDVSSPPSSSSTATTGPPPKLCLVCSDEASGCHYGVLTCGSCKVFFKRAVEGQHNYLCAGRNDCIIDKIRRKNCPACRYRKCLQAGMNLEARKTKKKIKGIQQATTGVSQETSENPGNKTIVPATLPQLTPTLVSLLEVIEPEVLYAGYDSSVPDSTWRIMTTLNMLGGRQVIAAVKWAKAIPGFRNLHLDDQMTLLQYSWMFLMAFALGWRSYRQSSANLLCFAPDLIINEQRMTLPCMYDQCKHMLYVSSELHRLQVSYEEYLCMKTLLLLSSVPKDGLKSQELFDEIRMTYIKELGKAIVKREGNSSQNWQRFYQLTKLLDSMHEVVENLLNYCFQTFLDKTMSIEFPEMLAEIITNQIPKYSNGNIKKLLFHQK
Cytochrome P450 2C9 (Homo sapiens), sequence (P11712 whole entry, looked up): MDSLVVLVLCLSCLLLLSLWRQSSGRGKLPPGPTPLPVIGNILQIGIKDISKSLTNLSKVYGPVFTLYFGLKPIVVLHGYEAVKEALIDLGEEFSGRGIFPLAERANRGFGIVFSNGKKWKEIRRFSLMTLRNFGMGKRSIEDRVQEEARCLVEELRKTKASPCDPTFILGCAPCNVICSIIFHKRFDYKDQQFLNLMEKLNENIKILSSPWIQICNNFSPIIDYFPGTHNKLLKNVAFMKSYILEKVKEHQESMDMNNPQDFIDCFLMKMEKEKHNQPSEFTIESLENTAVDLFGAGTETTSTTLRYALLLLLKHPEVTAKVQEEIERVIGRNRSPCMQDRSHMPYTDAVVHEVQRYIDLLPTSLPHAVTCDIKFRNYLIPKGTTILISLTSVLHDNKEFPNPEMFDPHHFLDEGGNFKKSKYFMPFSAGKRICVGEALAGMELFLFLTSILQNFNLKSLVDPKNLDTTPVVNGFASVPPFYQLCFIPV

CN(C)CCC=C1c2ccccc2C(C)(C)c2ccccc21
inactive: Potency [1] | Potency [2] | Potency [3] | Potency [5]
active: Potency [4] 10 µM

C=C[C@]1(C)C[C@@H](OC(=O)CSC2C[C@H]3CC[C@@H](C2)N3C)C2(C)[C@H](C)CCC3(CCC(=O)[C@H]32)[C@@H](C)[C@@H]1O (stereo partly drawn)
inactive: Potency [1] | Potency [2]

O=C(O)CC(O)(CC(=O)O)C(=O)O
-17.5%: activity change, negative = inhibition [15]
inactive: Potency [7] | activation [8] 1.56% | outcome [9] | Potency [10] | activity change % (negative = inhibition) [11] -10.8% and 10.6% | outcome [13] | Potency [1] | Potency [14] | Potency [2]
active: Potency [6] 50.1 µM
inactive and 54.5 µM (active): Potency [12]

CC[N+](C)(C)Cc1ccccc1Br
inactive: outcome [16] | outcome [17] | Potency [18] | Potency [1] | Potency [14] | Potency [5]

CCCCCCCCCCCCNCCNCCNCC(=O)O
inactive: Potency [1] | Potency [14] | Potency [2] | Potency [5] | Potency [19] | Potency [20]

c1ccc(CCNCc2ccccc2)cc1
inactive: Potency [1] | Potency [14] | Potency [2] | Potency [5] | Potency [19] | Potency [20]

O=S(=O)(O)c1ccc2c(N=Nc3ccc(S(=O)(=O)O)c4ccccc34)c(O)c(S(=O)(=O)O)cc2c1
inactive: Potency [1] | Potency [14] | Potency [5]
-21.2%: activity change, negative = inhibition [15]

CC(C)n1c(/C=C/[C@H](O)C[C@H](O)CC(=O)O)c(-c2ccc(F)cc2)c2ccccc21
inactive: Potency [1] | Potency [14] | Potency [5]
active: Potency [21] 11.4 µM | Potency [22] 14.1 µM | Potency [2] 8.91 µM

CS(=O)(=O)OCCCNCCCOS(C)(=O)=O
inactive: Potency [1] | Potency [14] | Potency [2]
-19.8%: activity change, negative = inhibition [15]

Cc1c(O)c(=O)ccn1C
inactive: activity change, negative = inhibition [23] 39.1% [at 11.4 µM] | Potency [1] | Potency [14] | Potency [2] | Potency [5]

CC(C)N[C@@H]1CCn2c(=O)[nH]c3cccc(c32)[C@H]1O
inactive: Potency [1] | Potency [14] | Potency [2] | Potency [5] | Potency [15] | Potency [19] | Potency [20]

Cc1cc(C2=NOC(c3cc(Cl)cc(Cl)c3)(C(F)(F)F)C2)ccc1C(=O)NCC(=O)NCC(F)(F)F (stereo not drawn)
inactive: Potency [1] | Potency [14] | Potency [2] | Potency [5] | Potency [19]

CN1CCC2=C(C1)C(c1ccccc1)c1ccccc12 (stereo not drawn)
inactive: Potency [1] | Potency [14] | Potency [2] | Potency [5] | Potency [19] | Potency [20]

C=C[C@H]1CN2CC[C@H]1C[C@@H]2[C@@H](OC(=O)OCC)c1ccnc2ccc(OC)cc12
inactive: Potency [1] | Potency [14] | Potency [2] | Potency [5] | Potency [19] | Potency [20]

CO[C@H]1C[C@H](O[C@@H]2[C@H](C)O[C@H](O[C@@H]3/C(C)=C/C[C@@H]4C[C@@H](C[C@]5(C=C[C@H](C)[C@@H](C6CCCCC6)O5)O4)OC(=O)[C@@H]4C=C(C)C(O)[C@H]5OC/C(=C\C=C\[C@@H]3C)[C@]54O)C[C@@H]2OC)O[C@@H](C)[C@@H]1O (stereo partly drawn)
inactive: Potency [1] | Potency [14] | Potency [2] | Potency [5]
active: Potency [24] 1.36 µM

CN1CC[C@H](CN2c3ccccc3Sc3ccccc32)C1
active: Potency [4] 11.2 µM | Potency [15] 12.6 µM
inactive: Potency [1] | Potency [2] | Potency [3] | Potency [5]

Cc1nn(C)c2c1C(c1ccccc1F)=NCC(=O)N2C
active: Potency [14] 22.4 µM
inactive: Potency [1] | Potency [2] | Potency [5] | Potency [19] | Potency [20]

Cc1cc(C#N)cc(C)c1Oc1nc(Nc2ccc(C#N)cc2)nc(N)c1Br
inactive: Potency [1] | Potency [2]

FCOC(C(F)(F)F)C(F)(F)F
inactive: Potency [1] | Potency [14] | Potency [2]
-16%: activity change, negative = inhibition [15]
